DT40 TDP1 no CPT = qHTS for Inhibitors of human tyrosyl-DNA phosphodiesterase 1 (TDP1): qHTS in cells in absence of CPT; DT40 Tdp1-/- hTDP1 cells, no CPT, ATP luminescence, 48 h; Potency, µM (highest dose often 46.2 µM), usual class: inhibitors; 420,000 tested, 15% active; also: nearly all actives have a fitted effect of over 55% in size
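Compound effects on proliferation are scored in DT40 Tdp1-/-;hTDP1 cells in the absence of CPT. ATP levels (CellTiter-Glo luminescence) are recorded after a ≥48 hr, 37 °C incubation.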
TDP1 cell CPT = growth inhibition of DT40 Tdp1-/-;hTDP1 cells with camptothecin (screen for TDP1 inhibitors) | chicken DT40 Tdp1-/-;hTDP1 cells + 20 nM CPT, ATP luminescence, 48 h | Potency, µM (highest dose often 46.2 µM), usual class: inhibitors | 420,000 tested, 12% active; also: nearly all actives have a fitted effect of over 55% in size
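Chicken DT40 Tdp1-/- cells stably complemented with human TDP1 were seeded at 400 cells/well in medium containing 20 nM camptothecin, exposed to pin-transferred compounds, and grown at 37 °C for at least 48 hr. Viability was read as ATP luminescence.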
KB-3-1 cytotox = kills parental KB-3-1 adenocarcinoma cells. KB-3-1 viability, CellTiter-Glo ATP luminescence, 72 h. Potency, µM (doses to about 46.1 µM), most hits filed as cytotoxic. 400,000 tested, 1.4% active. AID 1347075; also: nearly all actives have a fitted effect of over 60% in size
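KB-3-1 cells, DMEM (no phenol red) + 10% FBS; compound by pin transfer, 72 h, 37 °C. Readout: CellTiter-Glo luminescence after 10 min. Data normalized, curve-fitted.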
HT1080NT lethal = kills 2HG-producing HT-1080-NT fibrosarcoma cells | HT-1080-NT fibrosarcoma viability, CellTiter-Glo ATP luminescence, 48 h | Potency, µM (titrated, usually from 46.1 µM), hits mostly cytotoxic | 360,000 tested, 1.6% active;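 also: NT is the 2HG producing partner of a matched IDH1 knockdown line; nearly all actives have a fitted effect of over 55% in size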
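Toxicity toward the 2HG-producing NT line was scored as %Activity, normalised to DMSO and no-cell wells, from CellTiter-Glo luminescence after 48 hours' treatment.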
KB-V1 cytotox = kills drug-selected multidrug resistant KB-V1 cells; Potency, µM (doses to about 46.1 µM), actives largely listed as cytotoxic; 400,000 tested, 3.4% active; KB-V1 MDR cells viability, CellTiter-Glo, 72 h; also: nearly all actives have a fitted effect of over 60% in size
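Compound-treated KB-V1 multidrug-resistant cells, 72 h, 37 degrees C; viability by CellTiter-Glo. Fitted qHTS curves give the values.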
HT1080 IDH1KD tx = toxicity to HT-1080 IDH1 knockdown cells (counter line) | AID 686971 | 360,000 tested, 2% active | Potency, µM (series often up to 46.1 µM), hits mostly cytotoxic | HT-1080 IDH1 knockdown viability, ATP luminescence, 48 h
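Knockdown cells (IDH1KD HT-1080) received compounds 2 h after plating at 750 cells/well and were kept 48 h at 37 °C in 5% FBS RPMI. A CellTiter-Glo luminescence read gave % activity for curve fitting.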
Numbers stand for hits; i = inactive; ? = inconclusive; nt = not tested or not shown. In the library only some 19% were active in any assay of this set; here they are far more common. Calls follow the shape of the dose curve; as a rule, active = well fitted curve in the direction sought with a large enough effect; inconclusive = small, poorly fitted or top-dose-only effect, or another doubt; inactive = no such curve, though single readings can be large; an effect the other way counts as inactive or inconclusive.

SMILES	DT40 TDP1 no CPT	TDP1 cell CPT	KB-3-1 cytotox	HT1080NT lethal	KB-V1 cytotox	HT1080 IDH1KD tx
Cc1ccc2onc(CC(=O)N3CCN(c4cc(Cl)ccc4C)CC3)c2c1	16µM	?	?	nt	?	nt
CC(C)c1ccc(S(=O)(=O)N2CCN(C(=S)NCc3ccco3)CC2)cc1	?	14.6µM	i	i	?	i
COc1ccccc1-c1cc(NC(=O)COc2ccc(C)c(C)c2)n(-c2ccccc2)n1	?	?	i	nt	i	nt
COC(=O)c1ccc(-c2nc(CN3CCN(Cc4cccc(C)c4)CC3)c(C)o2)cc1	23.1µM	?	i	i	i	i
CC(C)c1ccc(NC(=O)c2cc(S(=O)(=O)NCCC3=CCCCC3)ccc2F)cc1	18µM	18µM	i	nt	?	nt
COc1cc2c(cc1OC)CN(C(=O)C(C)(C)C)CC2	i	i	i	i	?	i
CN(CC(=O)Nc1ccc(Cl)c(C(F)(F)F)c1)C(=O)C1(c2ccccc2)CC1	16.4µM	?	i	i	i	i
COc1ccc(NC(=O)C2CCCN(C(=O)c3ccc(Cl)cc3)C2)cc1Cl (stereo not drawn)	18µM	21µM	i	i	i	i
COC(=O)c1cc(OC)c(OC)cc1NC(=O)CCN1C(=O)C2CCCCC2C1=O (stereo not drawn)	i	i	i	i	i	i
O=C(Nc1cc(Cl)ccc1O)c1cc2nc(-c3ccc4c(c3)OCO4)cc(C(F)(F)F)n2n1	?	i	i	nt	i	nt
CC(Sc1nnnn1-c1ccccc1)C(=O)NC1CCCC1 (stereo not drawn)	i	i	i	i	13µM	i
CC(C)C[C@@H](CN1CCC[C@@H]1CN1C(=O)C(=O)NC[C@@H]1Cc1ccccc1)N1C[C@H](Cc2ccccc2)N(CC2CCCCCC2)C(=O)C1=O	?	?	?	i	i	i
Oc1ccc(C(c2nnnn2C2CCCC2)N2CCc3ccccc3C2)cc1 (stereo not drawn)	21µM	?	i	i	i	i
CCOC(=O)c1c(C)oc2ncnc(N3CCN(c4ccccc4F)CC3)c12	13µM	18µM	i	nt	i	nt
CCOC(=O)C1CCN(c2ncnc3c2c(-c2ccccc2)cn3-c2ccc(C)c(Cl)c2)CC1	i	i	nt	nt	nt	nt
COc1cc(OC)cc(C(=O)NCC(=O)OCc2cc(=O)oc3cc(OC)ccc23)c1	i	i	i	i	i	i
CC(C)C[C@H]1CNC(=S)N1C[C@H]1CCCN1C[C@H](Cc1ccccc1)N1C[C@H](Cc2ccc(O)cc2)N(CCc2ccccc2)C1=S	13µM	23µM	?	?	?	i
C[C@@H]1CN([C@@H](C)CO)C(=O)c2cc(NC(=O)C3CCCCC3)ccc2O[C@@H](C)CCCCO[C@@H]1CN(C)Cc1ccncc1	i	i	i	i	i	i
CC(C)(C)c1ccccc1NC(=O)c1cc(-c2ccncc2)nc2ccccc12	?	?	?	i	i	i
CCOc1ccc(C(=O)CC(=O)C(=O)NCCc2ccc(OC)c(OC)c2)cc1	?	?	i	i	7.3µM	i
COc1ccc(NC(=O)COC(=O)CCCC2=NS(=O)(=O)c3ccccc3N2)cc1Cl	i	i	i	?	i	i
Cc1ccc(S(C)(=O)=O)cc1C(=O)OCC(=O)N(Cc1ccccc1)Cc1ccccc1	16.4µM	20.6µM	i	i	?	i
CCOc1ccc(NC(=O)c2sc3nc4n(c(=O)c3c2C)CCC4)cc1	i	?	i	i	i	i
COC(=O)C1=C(C)NC(C)=C(C(=O)OC)C1c1cc2ccc(C)cc2[nH]c1=O	?	i	?	i	i	?
COc1ccc(S(=O)(=O)N(CC(=O)Nc2cc(C)cc(C)c2)c2ccc(Cl)cc2)cc1	23µM	?	i	nt	i	nt
C=CCNc1nc(-c2sc(NC(=O)CC)nc2C)cs1	?	?	?	i	?	?
Cc1nc(=S)n(-c2ccccc2)[nH]1	i	i	i	i	i	i
COc1ccccc1C1C2CCCCC2(O)CCN1CC(=O)Nc1ccccc1 (stereo not drawn)	?	?	i	i	?	?
